About 83,000 compounds went through this panel and 20% of them were active in at least one assay; those are over-represented in the sample as a whole.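 Cells were grown in 96-well plates and exposed to the test compound at a single concentration for 48 hours; results are reported as percent growth, with values below 10 considered active.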 Active and inactive are the calls of the source.
Assays:
Test in all cases: NCI-60 one-dose screen, 48 h (100 = growth as untreated, 0 = no growth, -100 = all killed)
Details in all cases: 10 µM unless noted
HCT-15 colon = test system: HCT-15 colon
HT29 colon = test system: HT29 colon
SNB-75 CNS = test system: SNB-75 CNS
SNB-19 CNS = test system: SNB-19 CNS
U251 CNS = test system: U251 CNS
PC-3 prostate = test system: PC-3 prostate
SK-MEL-5 melanoma = test system: SK-MEL-5 melanoma
UACC-62 melanoma = test system: UACC-62 melanoma
LOX IMVI melanoma = test system: LOX IMVI melanoma
SK-MEL-28 melanoma = test system: SK-MEL-28 melanoma
SK-MEL-2 melanoma = test system: SK-MEL-2 melanoma
EKVX NSCLC = test system: EKVX NSCLC
SN12C renal = test system: SN12C renal
UO-31 renal = test system: UO-31 renal
TK-10 renal = test system: TK-10 renal
ACHN renal = test system: ACHN renal
CAKI-1 renal = test system: CAKI-1 renal
A498 renal = test system: A498 renal
MOLT-4 leukemia = test system: MOLT-4 leukemia
CCRF-CEM leukemia = test system: CCRF-CEM leukemia

Measured: growth

CCOc1ccc(-c2cnnn2-c2nonc2-n2cccc2)cc1
inactive: HCT-15 colon 22.6% | SNB-19 CNS 37% | U251 CNS 17.6% | PC-3 prostate 30.4% | SK-MEL-5 melanoma 24.7% | UACC-62 melanoma 35.6% | LOX IMVI melanoma 33.1% | SK-MEL-28 melanoma 37.5% | SK-MEL-2 melanoma 18.3% | EKVX NSCLC 60.9% | SN12C renal 40.1% | UO-31 renal 29.8% | TK-10 renal 45.3% | ACHN renal 47.3% | CAKI-1 renal 46.4% | A498 renal 18.7%
active: HT29 colon 1.88% | SNB-75 CNS 5.23% | MOLT-4 leukemia 8.83%

Cc1ccccc1-c1cc(-c2ccc(Br)s2)[nH]c(=O)c1C#N
inactive: HCT-15 colon 98.7% | HT29 colon 112% | SNB-75 CNS 92.3% | SNB-19 CNS 103% | U251 CNS 106% | PC-3 prostate 98.9% | SK-MEL-5 melanoma 93.1% | UACC-62 melanoma 92.3% | LOX IMVI melanoma 94.2% | SK-MEL-28 melanoma 108% | SK-MEL-2 melanoma 113% | EKVX NSCLC 85.6% | SN12C renal 102% | UO-31 renal 83.3% | TK-10 renal 109% | ACHN renal 101% | CAKI-1 renal 88.1% | CCRF-CEM leukemia 106% | MOLT-4 leukemia 92.7%

CCCCCCCC/C=C\CCCCCCCCOc1cccc(CC(=O)NCC[N+]2(C)CCCC2)c1
inactive: HCT-15 colon 98.7% | HT29 colon 38.5% | SNB-75 CNS 53.3% | SNB-19 CNS 62.6% | U251 CNS 53.5% | PC-3 prostate 36.3% | SK-MEL-5 melanoma 94.1% | UACC-62 melanoma 71.7% | LOX IMVI melanoma 87% | SK-MEL-28 melanoma 98.6% | SK-MEL-2 melanoma 107% | EKVX NSCLC 89.4% | SN12C renal 53% | UO-31 renal 94.1% | TK-10 renal 84.7% | ACHN renal 99% | CAKI-1 renal 78.1% | CCRF-CEM leukemia 51.6% | MOLT-4 leukemia 80.3%

COc1cc(-c2nc3ccccc3o2)cc(CN2CCN(c3ccccc3)CC2)c1O
inactive: HCT-15 colon 43.6% | HT29 colon 93.8% | SNB-75 CNS 65.7% | SNB-19 CNS 82.6% | U251 CNS 52.6% | PC-3 prostate 40.4% | SK-MEL-5 melanoma 31.7% | UACC-62 melanoma 34% | SK-MEL-28 melanoma 87.2% | SK-MEL-2 melanoma 75% | EKVX NSCLC 71.8% | SN12C renal 66.2% | UO-31 renal 43.8% | TK-10 renal 117% | ACHN renal 73.6% | CAKI-1 renal 84.9% | A498 renal 77.6% | MOLT-4 leukemia 92.5%
active: LOX IMVI melanoma 8.05%

Nc1cc(Br)c(-c2nnc(CCC(=O)c3nc4ccccc4[nH]3)o2)c(Br)c1
inactive: HCT-15 colon 104% | HT29 colon 84.1% | SNB-75 CNS 58.9% | SNB-19 CNS 85.5% | U251 CNS 68.2% | PC-3 prostate 74.9% | SK-MEL-5 melanoma 47.7% | UACC-62 melanoma 55.6% | LOX IMVI melanoma 44.7% | SK-MEL-28 melanoma 65.4% | SK-MEL-2 melanoma 34.3% | EKVX NSCLC 95.6% | SN12C renal 95.4% | UO-31 renal 47.4% | TK-10 renal 101% | ACHN renal 102% | CAKI-1 renal 90.5% | A498 renal 71.7% | MOLT-4 leukemia 68.2%

Cc1cccc2c(=O)c3c(sc12)c(NCCCN)nc1ccccc13
active: HCT-15 colon -69.2% | HT29 colon -52.8% | U251 CNS 1.33% | LOX IMVI melanoma -93.7% | SK-MEL-28 melanoma 8.94% | ACHN renal -82.9% | CAKI-1 renal 4.76% | CCRF-CEM leukemia 2.89% | MOLT-4 leukemia -18.3%
inactive: SNB-75 CNS 19.7% | SNB-19 CNS 51.3% | PC-3 prostate 34.8% | SK-MEL-5 melanoma 47.3% | UACC-62 melanoma 14.2% | SK-MEL-2 melanoma 89.2% | EKVX NSCLC 40.6% | SN12C renal 22.1% | UO-31 renal 19.6% | TK-10 renal 29%

COc1ccc(/C=N\N2CCOCC2)cc1OC1CCCC1
inactive: HCT-15 colon 104% | HT29 colon 106% | SNB-75 CNS 86.8% | SNB-19 CNS 95.8% | U251 CNS 101% | PC-3 prostate 101% | SK-MEL-5 melanoma 99.3% | UACC-62 melanoma 92.7% | LOX IMVI melanoma 101% | SK-MEL-28 melanoma 116% | SK-MEL-2 melanoma 106% | EKVX NSCLC 89.4% | SN12C renal 101% | UO-31 renal 82% | TK-10 renal 101% | ACHN renal 104% | CAKI-1 renal 94.1% | CCRF-CEM leukemia 106% | MOLT-4 leukemia 122%

CC(=O)Nc1ccc(S(=O)(=O)N/N=C\c2ccc(Cl)c(Cl)c2)cc1
inactive: HCT-15 colon 118% | HT29 colon 102% | SNB-75 CNS 81.7% | SNB-19 CNS 103% | U251 CNS 95.5% | PC-3 prostate 83.6% | SK-MEL-5 melanoma 104% | UACC-62 melanoma 99.2% | LOX IMVI melanoma 98.7% | SK-MEL-28 melanoma 115% | SK-MEL-2 melanoma 90.6% | EKVX NSCLC 99.7% | SN12C renal 99.1% | TK-10 renal 93.2% | ACHN renal 98.5% | CAKI-1 renal 91.5% | A498 renal 72.7% | CCRF-CEM leukemia 92.8% | MOLT-4 leukemia 100%

O=c1[nH]c(=O)n(Cc2ccc(F)cc2)cc1F
inactive: HCT-15 colon 99.5% [50 µM] | HT29 colon 114% [50 µM] | SNB-75 CNS 104% [50 µM] | SNB-19 CNS 100% [50 µM] | U251 CNS 98.7% [50 µM] | PC-3 prostate 107% [50 µM] | SK-MEL-5 melanoma 104% [50 µM] | UACC-62 melanoma 101% [50 µM] | LOX IMVI melanoma 96.4% [50 µM] | SK-MEL-28 melanoma 109% [50 µM] | SK-MEL-2 melanoma 111% [50 µM] | EKVX NSCLC 105% [50 µM] | SN12C renal 99.8% [50 µM] | UO-31 renal 89.4% [50 µM] | ACHN renal 105% [50 µM] | CAKI-1 renal 95.3% [50 µM] | A498 renal 92.1% [50 µM] | CCRF-CEM leukemia 104% [50 µM] | MOLT-4 leukemia 96% [50 µM]

Cc1ccccc1-n1nnc(C(=O)Nc2nc(-c3ccccc3)c(-c3ccccc3)s2)c1C
inactive: HCT-15 colon 67.3% [50 µM] | HT29 colon 78.7% [50 µM] | SNB-19 CNS 49.5% [50 µM] | U251 CNS 76.6% [50 µM] | PC-3 prostate 63.2% [50 µM] | SK-MEL-5 melanoma 80.5% [50 µM] | UACC-62 melanoma 69.9% [50 µM] | LOX IMVI melanoma 80.7% [50 µM] | SK-MEL-28 melanoma 87.2% [50 µM] | SK-MEL-2 melanoma 89% [50 µM] | EKVX NSCLC 69.8% [50 µM] | SN12C renal 79.2% [50 µM] | UO-31 renal 86% [50 µM] | ACHN renal 84.6% [50 µM] | CAKI-1 renal 63.5% [50 µM] | A498 renal 104% [50 µM] | CCRF-CEM leukemia 63.5% [50 µM] | MOLT-4 leukemia 67% [50 µM]
active: SNB-75 CNS 5.92% [50 µM]

COc1ccc(C2=NOC(CC(=O)N(CCO)CCO)C2)cc1OC1CCCC1 (centres undefined)
inactive: HCT-15 colon 98.6% | HT29 colon 110% | SNB-75 CNS 86.5% | SNB-19 CNS 97% | U251 CNS 97.5% | PC-3 prostate 95.5% | SK-MEL-5 melanoma 94.1% | UACC-62 melanoma 100% | LOX IMVI melanoma 103% | SK-MEL-28 melanoma 119% | SK-MEL-2 melanoma 106% | EKVX NSCLC 91.5% | SN12C renal 104% | UO-31 renal 88.3% | TK-10 renal 98.9% | ACHN renal 104% | CAKI-1 renal 99.5% | CCRF-CEM leukemia 112% | MOLT-4 leukemia 125%

CCN1CCN(c2ccc(Nc3ncc4ccc5ncn(C(C)C)c5c4n3)nc2)CC1
active: HCT-15 colon -0.238% | HT29 colon 5.37% | SNB-75 CNS -66% | SNB-19 CNS 9.26% | PC-3 prostate 7.15% | SK-MEL-5 melanoma -8.75% | UACC-62 melanoma -17% | LOX IMVI melanoma -33.3% | SK-MEL-28 melanoma -13.7% | SK-MEL-2 melanoma -56.7% | EKVX NSCLC -6.84% | SN12C renal 4.25% | UO-31 renal -5.17% | ACHN renal 2.84% | CAKI-1 renal -10.7% | A498 renal -61.5% | CCRF-CEM leukemia 4.85% | MOLT-4 leukemia 2.48%
inactive: U251 CNS 14.1%

CC(C)N1CCN(c2ccc(OC[C@H]3CO[C@](Cn4cncn4)(c4ccc(Cl)cc4Cl)O3)cc2)CC1
inactive: HCT-15 colon 62.3% | HT29 colon 21.5% | SNB-75 CNS 89.7% | SNB-19 CNS 97.7% | U251 CNS 73.8% | PC-3 prostate 73.9% | SK-MEL-5 melanoma 47.9% | UACC-62 melanoma 71.6% | LOX IMVI melanoma 86.5% | SK-MEL-28 melanoma 63.2% | SK-MEL-2 melanoma 95% | EKVX NSCLC 91.4% | SN12C renal 81.2% | TK-10 renal 91.5% | ACHN renal 102% | CAKI-1 renal 79.3% | A498 renal 76.7% | CCRF-CEM leukemia 82.6%

Clc1ccc2c(c1)C[C@H]1C[C@@H](c3cccs3)N2O1
inactive: HCT-15 colon 97.2% | HT29 colon 111% | SNB-75 CNS 101% | SNB-19 CNS 114% | U251 CNS 93.7% | PC-3 prostate 91.6% | SK-MEL-5 melanoma 99.5% | UACC-62 melanoma 105% | LOX IMVI melanoma 93.2% | SK-MEL-28 melanoma 110% | SK-MEL-2 melanoma 113% | EKVX NSCLC 83.2% | SN12C renal 106% | TK-10 renal 104% | ACHN renal 104% | CAKI-1 renal 94.4% | A498 renal 77.1% | CCRF-CEM leukemia 100% | MOLT-4 leukemia 89.3%

COC(=O)c1c2c(c(C)[n+]([O-])c1C)C(=O)C=C(NCc1ccc(F)c(Cl)c1)C2=O
inactive: TK-10 renal 21.2%
active: HCT-15 colon -70.4% | HT29 colon 3.68% | SNB-75 CNS -96.9% | SNB-19 CNS -48.5% | U251 CNS -21.7% | PC-3 prostate -1.13% | SK-MEL-5 melanoma -97.7% | UACC-62 melanoma -70.8% | LOX IMVI melanoma -64.5% | SK-MEL-28 melanoma -11.8% | SK-MEL-2 melanoma -42.8% | EKVX NSCLC -63.3% | SN12C renal -85.7% | UO-31 renal -49.5% | ACHN renal -38.4% | CAKI-1 renal -16.1% | CCRF-CEM leukemia -2.7% | MOLT-4 leukemia -35.6%
